Results on 40 compounds are retold here after ChEMBL document CHEMBL3988442, “University of Dundee, Small-Polar-MMV Screening Library” (2021).

The test deals with AMP-activated protein kinase, AMPK (Homo sapiens) (UniProt P54646+O43741+P54619+Q9UGJ0+Q9Y478+Q13131+Q9UGI9). Kind of test: AMP-dependent Kinase enzyme assay. An in vitro enzyme assay that detects ADP turnover that is directly proportional to AMPK activity. This uses naive AMPK that is activated during the assay with MK-8722. The arrangement: scale not given: direction of the effect not stated beside the values. It is filed as functional. The settings on record: 30 µM.
As for `COc1ccc2c(c1)OCC(CNC1CCc3nc(C)nn3C1)=C2` (stereo not given), the Percent Effect is 7.59%.

Regarding `CNc1ccc(C)cc1C(=O)N1CCCC2(CCNC2)C1` (stereo not given), the Percent Effect worked out at 10.4%.

As to `Cc1c(F)cccc1S(=O)(=O)N(C)CC(C)O` (stereo not given), the Percent Effect was 1.59%.

As to `Cc1nc2c(c(N[C@H](C(N)=O)C(C)C)n1)Cc1ccccc1OC2`, the Percent Effect is -25.7%.

With `CC(C)(CNC(=O)c1ccco1)CNC(=O)c1ccco1`, the Percent Effect was -2.53%.

On to `CCc1ccc(CC)c(NCc2cnc(N3CCOCC3)nc2)c1`, for which the Percent Effect was -6.68%.

For the compound `CN1CCC(N(Cc2ccncc2)C(=O)COCC2CCCCO2)CC1` (stereo not given), the Percent Effect stood at 1.82%.

Turning to `CN(C)Cc1cccc(-c2cccnc2C(=O)NCc2ccco2)c1`, the Percent Effect amounted to 20%.

With `O=C1CCC2(CCNCC2)CN1Cc1nncn1CCc1ccccc1`, the Percent Effect stood at 14.9%.

As for `CN(C(=O)c1cccc(C#N)c1)c1nnc(C2CCOC2)s1` (stereo not given), the Percent Effect is 5.31%.

Take `CC1COCCN1C(=O)Cc1cc(Cl)c2c(c1)OCCCO2` (stereo not given): the Percent Effect was determined as 7.18%.

As for `N#Cc1cccnc1NCc1cccnc1N1CCCCC1`, the Percent Effect is 7.89%.

Turning to `O=C(NCc1ccco1)N1CCC(n2cc(-c3ccccn3)nn2)CC1`, the Percent Effect was 0.674%.

Take `O=S(=O)(NC1CCN(CC(F)(F)F)C1)c1cc(F)cc(F)c1` (stereo not given): the Percent Effect worked out at 4.84%.

In the case of `O=C(CC1CCc2ccccc21)NC1(C(=O)O)CCOCC1` (stereo not given), the Percent Effect was -0.354%.

For `Cc1noc(C)c1-c1n[nH]c2c1CN(S(=O)(=O)c1cccnc1)CC2`, the Percent Effect turned out to be 1.02%.

With `Cc1cc(C(=O)N2CCNC(=O)C2)c(C)n1Cc1ccccn1`, the Percent Effect is -10.9%.

As to `CCCc1ccc(CN2CCC3(CCC(=O)N(CCO)C3)CC2)o1`, the Percent Effect came out at 12.9%.

With `O=C(Nc1ccccc1OCCc1ccccn1)N1CC[C@@H](O)C1`, the Percent Effect amounted to 8.55%.

As to `Cc1ccc(C2(O)CCN(C(=O)CCn3c(C)cccc3=O)CC2)nc1`, the Percent Effect was -22.2%.

As to `O=C(NCc1csc(Br)c1)Nc1cn[nH]c1`, the Percent Effect is -3.79%.

Take `CNC(=O)c1ccc(C2CN(c3cc(C)nc(N)n3)CCO2)nc1` (stereo not given): the Percent Effect is -3.96%.

Regarding `CN(C)CCN(Cc1cccc(F)c1)C(=O)c1ccn(C)c(=O)c1`, the Percent Effect is 9.63%.

Consider `Nc1nc(CCCNC(=O)c2ccccc2C2CCNC2)cs1` (stereo not given), for which the Percent Effect is -5.1%.

With `Cc1cc(COC(=O)[C@@H]2Cc3ccccc3CN2S(C)(=O)=O)no1`, the Percent Effect was 27.9%.

Take `CCCc1ccc(CN2CCC3(CCC(=O)N(C)CC3)CC2)o1`: the Percent Effect amounted to 1.5%.

For the compound `CCN(C)S(=O)(=O)N[C@H]1CN(c2ccc(F)cn2)C[C@@H]1C(C)C`, the Percent Effect is -6.05%.

Consider `O=C1NCCN(Cc2ccccc2)C1CC(=O)N1CCc2n[nH]cc2C1` (stereo not given), for which the Percent Effect was -20.4%.

With `Cc1cc(C(=O)NCCN2CCC(C)CC2)nn1C(C)(C)C`, the Percent Effect worked out at 5.48%.

As for `COc1ccc(-c2cc3nc(CCNC(=O)C4CC4)nn3cn2)cc1`, the Percent Effect is -2.76%.

As to `Cc1nc(C)c(C(=O)N2CCc3c(C)cccc32)o1`, the Percent Effect was found to be 4.71%.

Turning to `Cc1ncc(C(=O)N2CCOC(C(=O)N3CCCCC3)C2)c(C)n1` (stereo not given), the Percent Effect was -4.59%.

For `CCN(Cc1cnc(C)cn1)C1CCN(c2ccccc2)C1=O` (stereo not given), the Percent Effect is -4.52%.

Regarding `O=C(Cn1cc(-c2ccccc2)cn1)N1CCNC1=O`, the Percent Effect worked out at 0.445%.

Regarding `Cc1nnc(N2CCc3cnc(C(C)C)nc3C2)c(C#N)c1C`, the Percent Effect was -15.2%.

With `COCCN1C(=O)[C@H]2CC[C@@H]1CN(S(=O)(=O)c1ccc(OC)cc1)C2`, the Percent Effect came out at 13.1%.

In the case of `CC(C)Cc1ncc2c(n1)CN(c1cc(NCCO)nc(N)n1)C2`, the Percent Effect was -165%.

For `c1ccc(CN2CCN(C3CCOC4(CCOCC4)C3)CC2)nc1` (stereo not given), the Percent Effect is -0.926%.

`CCNC(=O)[C@@H]1C[C@H](N)CN1c1cc(C(F)(F)F)nc(N2CCCC2)n1`: the Percent Effect is 2.77%.

On to `O=C(Cc1c(F)cccc1Cl)NC1CCCCNC1=O` (stereo not given), for which the Percent Effect was found to be 7.73%.
